Data taken from PubChem BioAssay (NCI).
Compounds without any hit were thinned out: in the full panel of roughly 83,000, 20% have a hit.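 Assay: single dose, 48 h. Readout: percent growth (0 = no net growth; negative = cell death). Active: <10.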 Activity calls are given as the source filed them.

Columns and labels:
Assay in all cases: NCI-60 one-dose screen, 48 h (100 = growth as untreated, 0 = no growth, -100 = all killed)
Conditions in all cases: 10 µM unless noted
NCI-H23 lung = tested on: NCI-H23 lung
NCI-H226 lung = tested on: NCI-H226 lung
NCI-H322M lung = tested on: NCI-H322M lung
HOP-62 NSCLC = tested on: HOP-62 NSCLC
NCI-H460 lung = tested on: NCI-H460 lung
HOP-92 NSCLC = tested on: HOP-92 NSCLC
NCI-H522 lung = tested on: NCI-H522 lung
A549/ATCC NSCLC = tested on: A549/ATCC NSCLC
786-0 renal = tested on: 786-0 renal
COLO 205 colon = tested on: COLO 205 colon
DU-145 prostate = tested on: DU-145 prostate
K-562 leukemia = tested on: K-562 leukemia
MALME-3M melanoma = tested on: MALME-3M melanoma
MDA-MB-231 breast = tested on: MDA-MB-231 breast
RXF 393 renal = tested on: RXF 393 renal
SF-268 CNS = tested on: SF-268 CNS
SF-295 CNS = tested on: SF-295 CNS
SF-539 CNS = tested on: SF-539 CNS
UACC-257 melanoma = tested on: UACC-257 melanoma
M14 melanoma = tested on: M14 melanoma

| SMILES | growth (NCI-H23 lung) | growth (NCI-H226 lung) | growth (NCI-H322M lung) | growth (HOP-62 NSCLC) | growth (NCI-H460 lung) | growth (HOP-92 NSCLC) | growth (NCI-H522 lung) | growth (A549/ATCC NSCLC) | growth (786-0 renal) | growth (COLO 205 colon) | growth (DU-145 prostate) | growth (K-562 leukemia) | growth (MALME-3M melanoma) | growth (MDA-MB-231 breast) | growth (RXF 393 renal) | growth (SF-268 CNS) | growth (SF-295 CNS) | growth (SF-539 CNS) | growth (UACC-257 melanoma) | growth (M14 melanoma) |
| --- | --- | --- | --- | --- | --- | --- | --- | --- | --- | --- | --- | --- | --- | --- | --- | --- | --- | --- | --- | --- |
| O=C(/C=C/c1ccccc1)c1ccc(-n2cc(CN3CCN(c4cc5c(cc4F)c(=O)c(C(=O)O)cn5C4CC4)CC3)nn2)cc1 | 79.7% (inactive) | 73% (inactive) | 84.4% (inactive) | 79.6% (inactive) | 76.1% (inactive) | 79.6% (inactive) | 80.1% (inactive) | 88.9% (inactive) | 54.2% (inactive) | 108% (inactive) | 76.3% (inactive) | 56% (inactive) | 91.2% (inactive) | 89.4% (inactive) | 58.3% (inactive) | 70.4% (inactive) | 91.7% (inactive) | 69% (inactive) | 91% (inactive) | 84.4% (inactive) |
| Cc1ccc(NC(=O)c2cc3ccccc3cc2O)c(C)c1 | 71.9% (inactive) | 86.6% (inactive) | 94.4% (inactive) | 89.3% (inactive) | 79.9% (inactive) | 36.4% (inactive) | -1.58% (active) | 106% (inactive) | 84.7% (inactive) | 78.5% (inactive) | 96.3% (inactive) | 63.6% (inactive) | 69.8% (inactive) | 97.8% (inactive) | 113% (inactive) | 102% (inactive) | 94.1% (inactive) | 78.7% (inactive) | 86.3% (inactive) | 86.9% (inactive) |
| Cc1ccc(O)c(NC(=O)c2cccc(Nc3ccnc(C(F)(F)F)c3)c2)c1 | 44.1% (inactive) | 44.8% (inactive) | 86.5% (inactive) | 85.6% (inactive) | 55.4% (inactive) | 77.6% (inactive) | 43.1% (inactive) | 60.3% (inactive) | 50% (inactive) | 128% (inactive) | 80.9% (inactive) | 40.9% (inactive) | 70.1% (inactive) | 58.9% (inactive) | 91.2% (inactive) | 76.6% (inactive) | 40.3% (inactive) | 72.6% (inactive) | 58.7% (inactive) | 68.4% (inactive) |
| Cc1ccc(C2CC(c3cccc(Nc4ccncc4)c3)=Nc3c(N)nc(N)nc3N2)cc1 (stereo not given) | 56% (inactive) | 88.9% (inactive) | 67.4% (inactive) | 86.4% (inactive) | 23.1% (inactive) | 49.8% (inactive) | 75.7% (inactive) | 28.3% (inactive) | 36.4% (inactive) | 52.3% (inactive) | 70.9% (inactive) | 21.3% (inactive) | 78.7% (inactive) | 66.1% (inactive) | 55.6% (inactive) | 63.1% (inactive) | 67% (inactive) | 67.9% (inactive) | 63.7% (inactive) | 42.3% (inactive) |
| c1ccc(-c2ccc3c(c2)C2(CCNCC2)CN3)cc1 | 86.3% (inactive) | 95.9% (inactive) | 102% (inactive) | 95.2% (inactive) | 95.8% (inactive) | 86.1% (inactive) | 88.3% (inactive) | 112% (inactive) | 95.1% (inactive) | 103% (inactive) | 99% (inactive) | 90% (inactive) | 94.1% (inactive) | 85.1% (inactive) | 112% (inactive) | 87.4% (inactive) | 98.6% (inactive) | 97.8% (inactive) | 119% (inactive) | 92.3% (inactive) |
| CCOC(=O)c1c(C)nc2c(c1N)C(=O)C(=O)N2Cc1ccc(OC)cc1 | 59.6% (inactive) | 90.8% (inactive) | 99.5% (inactive) | 40.1% (inactive) | 101% (inactive) | 39.6% (inactive) | 41.3% (inactive) | 88% (inactive) | 39.7% (inactive) | 123% (inactive) | 84.7% (inactive) | 28.8% (inactive) | 58.7% (inactive) | 79.7% (inactive) | 87.9% (inactive) | 64.7% (inactive) | 74.3% (inactive) | 45.5% (inactive) | 76.2% (inactive) | 68.8% (inactive) |
| O=C(Cn1nc(-c2cccc3ccccc23)ccc1=O)NCc1cccc(Cl)c1 | 45.2% [50 µM] (inactive) | 38.2% [50 µM] (inactive) | 70.4% [50 µM] (inactive) | 72.2% [50 µM] (inactive) | 32.2% [50 µM] (inactive) | 26.3% [50 µM] (inactive) | 17.1% [50 µM] (inactive) | 28.5% [50 µM] (inactive) | 37.7% [50 µM] (inactive) | 37.3% [50 µM] (inactive) | 55.7% [50 µM] (inactive) | 20.4% [50 µM] (inactive) | 70.5% [50 µM] (inactive) | 55% [50 µM] (inactive) | 37.7% [50 µM] (inactive) | 52.9% [50 µM] (inactive) | 18.7% [50 µM] (inactive) | 58.3% [50 µM] (inactive) | 44.2% [50 µM] (inactive) | 34% [50 µM] (inactive) |
| c1cc(OCCN2CCCCC2)ccc1CNc1ccc2nc(CCC3CCCCC3)[nH]c2c1 | 73.8% (inactive) | 36.2% (inactive) | 74.6% (inactive) | 54.2% (inactive) | 33.6% (inactive) | 26.7% (inactive) | 50.4% (inactive) | 42.3% (inactive) | -61% (active) | -66% (active) | 59.9% (inactive) | -1.42% (active) | -85.9% (active) | 9.11% (active) | 11.9% (inactive) | 57.6% (inactive) | -38.6% (active) | -73.3% (active) | -75% (active) | -75% (active) |
| N#Cc1ccc(/C=C/c2cn(-c3ccccc3)nc2-c2cccc([N+](=O)[O-])c2)cc1 | 56.4% (inactive) | 6.28% (active) | 62.9% (inactive) | 37.8% (inactive) | 40.1% (inactive) | 74.6% (inactive) | 20.1% (inactive) | 49.5% (inactive) | 58.7% (inactive) | 83.6% (inactive) | 59.5% (inactive) | 61.2% (inactive) | 50.3% (inactive) | 36.1% (inactive) | 67.1% (inactive) | 56.5% (inactive) | 62.5% (inactive) | 65.7% (inactive) | 70.2% (inactive) | 68.8% (inactive) |
| Clc1ccc(-c2nc(C(Cl)Cl)nc3cc(-c4ccccc4)nn23)cc1 | -3.66% (active) | 84.6% (inactive) | -50.5% (active) | 14.6% (inactive) | -54.6% (active) | 49.4% (inactive) | 22.6% (inactive) | -12.7% (active) | 79.9% (inactive) | -8.35% (active) | -2.59% (active) | 33.2% (inactive) | 46.4% (inactive) | 36.9% (inactive) | -55% (active) | 41.7% (inactive) | 14.3% (inactive) | 44% (inactive) | 52.5% (inactive) | 24.2% (inactive) |
| CN(C)CCCn1c2c(c3cnccc3c1=O)C(=O)c1ccccc1-2 | -10.7% (active) | -13.8% (active) | -7.53% (active) | -1.96% (active) | -27.2% (active) | -9.59% (active) | -28.2% (active) | 11.3% (inactive) | -4.55% (active) | -25% (active) | -16.9% (active) | 3.18% (active) | -45.7% (active) | 0.187% (active) | -28.4% (active) | -3.3% (active) | 6.47% (active) | -6.26% (active) | -26.8% (active) | -47.9% (active) |
| C[C@H]1[C@H](C)CC[C@]2(C(=O)NCCNCCN)CC[C@]3(C)C(=CC[C@@H]4[C@@]5(C)CCC(=O)C(C)(C)[C@@H]5CC[C@]43C)[C@H]12 | 94.2% (inactive) | 99.3% (inactive) | 85% (inactive) | 81.1% (inactive) | -80% (active) | 52.9% (inactive) | 54.3% (inactive) | 42.4% (inactive) | 80.7% (inactive) | -49.9% (active) | 51.6% (inactive) | -9.33% (active) | 71.3% (inactive) | 52.9% (inactive) | 85% (inactive) | 72.6% (inactive) | 102% (inactive) | -28.3% (active) | 88.7% (inactive) | 40.9% (inactive) |
| N#Cc1c(-c2ccc(Br)cc2)nc2c(N=Nc3ccc(S(N)(=O)=O)cc3)c(N)nn2c1N | 63.7% (inactive) | 66.2% (inactive) | 74.7% (inactive) | 52.2% (inactive) | 37.1% (inactive) | 31.5% (inactive) | 38.6% (inactive) | 68.4% (inactive) | 69.9% (inactive) | 25.5% (inactive) | 33.2% (inactive) | 36.3% (inactive) | 57.7% (inactive) | 41.2% (inactive) | 42.2% (inactive) | 55.9% (inactive) | 61.9% (inactive) | 38.6% (inactive) | 82.6% (inactive) | 41.4% (inactive) |
